Measurements taken from PubChem BioAssay (EPA / NIEHS).
Values joined by “and” are separate entries in the source; they are usually repeats but may differ in a detail not shown here. Identical values can stand only once. Records with an inconclusive call do not appear. Some compounds were tested as several samples or in several runs, with calls that do not always agree. Active and inactive are the calls of the source. The calls were made as follows, unless noted: active = hit-call score of the fitted dose curve at least 0.9, where 1 is the maximum; inactive = score below 0.9.

Experiments:
[1] = CCTE_Padilla_ZF_Score.Position: CCTE's 144 Hour Post-fertilization zebrafish Assay Score for Position, Padilla Lab (AID 2284409)
In short: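 Wild-type zebrafish embryos (with chorions) exposed singly from 6–8 hpf in sealed wells of Hanks' solution at 26C, rinsed at 5 dpf. At 6 dpf, blinded assessors scored abnormal water-column position by brightfield stereomicroscopy, relative to DMSO.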

[2] = CCTE_Padilla_ZF_Score.Living: CCTE's 144 Hour Post-fertilization zebrafish Assay Score for Viability, Padilla Lab (AID 2284410);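 also: larval death at 6 dpf judged by absent heartbeat or coagulation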
In short: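 Mortality at 6 dpf, judged as absent heartbeat or coagulation by two blinded observers, after sealed static exposure beginning at 6–8 hpf at 26C. Larvae were rinsed free of chemical at 5 dpf, and activity was fitted relative to DMSO.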

[3] = CCTE_Padilla_ZF_Score.General: CCTE's 144 Hour Post-fertilization zebrafish Assay Score for General Malformation, Padilla Lab (AID 2284411)
In short: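 Malformation, death and hatching were scored at 6 dpf by two blinded observers under a stereo microscope. Embryos were dosed singly from 6-8 hpf in sealed plates of 10% Hanks' at 26C and rinsed on 5 dpf; DMSO baseline.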

[4] = CCTE_Padilla_ZF_Score.Tail: CCTE's 144 Hour Post-fertilization zebrafish Assay Score for Tail Malformation, Padilla Lab (AID 2284414)
In short: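 Tail malformations were scored at 6 dpf by two blinded assessors under a stereo microscope. Chorionated embryos had been exposed from 6-8 hpf in sealed wells of 10% Hanks' at 26 C, then rinsed free of chemical at 5 dpf.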

[5] = CCTE_Padilla_ZF_Score.Blood_pooling: CCTE's 144 Hour Post-fertilization zebrafish Assay Score for Blood Pooling, Padilla Lab (AID 2284415)
In short: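 Blood pooling was scored at 6 dpf under a stereo microscope by two blinded assessors, fitted upward against DMSO. Single embryos were dosed at 6–8 hpf in 10% Hanks', kept sealed at 26C (14:10 h cycle) and rinsed at 5 dpf.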

[6] = CCTE_Padilla_ZF_Score.Any: CCTE's 144 Hour Post-fertilization zebrafish Assay Score for Any Mortality or Malformation, Padilla Lab (AID 2284416)
In short: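 Wild-type zebrafish embryos with chorions, one per well in 10% Hanks' from 6–8 hpf, dosed in sealed plates at 26 C, 14:10 h light:dark; rinsed at 5 dpf; blinded scoring at 6 dpf for death or malformation, versus DMSO.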

[7] = tested on: TTR (gene 7276); assay: CCTE_GLTED_hTTR_0.125uM: CCTE's human Transthyretin (hTTR) Inhibition Assay, with 0.125uM TTR, Great Lakes Toxicology and Ecology Division (GLTED) Lab (AID 2284431);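 also: hits lower the fluorescence signal relative to DMSO baseline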
In short: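 TTR 0.125uM + test chemical, 2 h; ANSA probe displacement; ex 380/em 475 fluorescence; signal loss vs DMSO control.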

[8] = tested on: SRY-box transcription factor 2 (SOX2) Protein Expression, Deisenroth Lab, SOX2 (gene 6657); assay: CCTE_Deisenroth_DEVTOX-GLR_Endo_SOX2: CCTE's DevTox GLR-Endo Assay Evaluation of SRY-box transcription factor 2 (SOX2) Protein Expression, Deisenroth Lab (AID 2284412; active = hit-call score of the fitted dose curve at least 0.9, where 1 is the maximum)
In short: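 Endpoint is percent SOX2-positive cells (SOX2+ count/total cells) minus 0.2% DMSO control, from high-content imaging of fixed, nuclear-stained RUES2-GLR cells. Dosing twice at 24 h intervals over 48 h differentiation, 1 nM–200 uM in 10 points.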

[9] = tested on: SRY-box transcription factor 17 (SOX17) Protein Expression, Deisenroth Lab, SOX17 (gene 64321); assay: CCTE_Deisenroth_DEVTOX-GLR_Endo_SOX17: CCTE's DevTox GLR-Endo Assay Evaluation of SRY-box transcription factor 17 (SOX17) Protein Expression, Deisenroth Lab (AID 2284413)
In short: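 Fluorescent microscopy of a SOX17 reporter in RUES2-GLR pluripotent cells scored endoderm differentiation after 48 h and two 24-h-spaced exposures. Values are percent change in SOX17+ population against 0.2% DMSO, n=4 experimental replicates.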

[10] = tested on: Brachyury (BRA) Protein Expression, TBXT (gene 6862); assay: CCTE_Deisenroth_DEVTOX-GLR_Endo_BRA: CCTE's DevTox GLR-Endo Assay Evaluation of Brachyury (BRA) Protein Expression, Deisenroth Lab (AID 2284417)
In short: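 RUES2-GLR pluripotent cells differentiated 48 h with two chemical exposures 24 h apart, 10-point range 1 nM - 200 uM. Percentage of BRA+ cells per total count by high-content imaging, minus 0.2% DMSO control.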

[11] = CCTE_Deisenroth_DEVTOX-GLR_Endo_CellCount: Viability Assessment in CCTE's DevTox GLR-Endo Assay, Deisenroth Lab (AID 2284420)
In short: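 Nuclei counted by fluorescence microscopy as a surrogate for cell number, expressed as percent change relative to 0.2% DMSO control. Human RUES2-GLR cells, 48 h differentiation, dosed twice; 1 nM - 200 uM series.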

[12] = tested on: SRY-box transcription factor 17 (SOX17) Protein Expression, Deisenroth Lab, SOX17 (gene 64321); assay: CCTE_Deisenroth_DEVTOX-GLR_Pluri_SOX17: CCTE's DevTox GLR-Pluri Assay Evaluation of SRY-box transcription factor 17 (SOX17) Protein Expression, Deisenroth Lab (AID 2284427; active = hit-call score of the fitted dose curve at least 0.9, where 1 is the maximum)
In short: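 Readout: percent SOX17+ cells (SOX17+ count/cell count) by high-content imaging of an inducible fluorescent reporter, corrected for 0.2% DMSO solvent control. RUES2-GLR cells, 48 h differentiation, dosed twice at 24 h intervals, 1 nM - 200 uM.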

[13] = tested on: SRY-box transcription factor 2 (SOX2) Protein Expression, Deisenroth Lab, SOX2 (gene 6657); assay: CCTE_Deisenroth_DEVTOX-GLR_Pluri_SOX2: CCTE's DevTox GLR-Pluri Assay Evaluation of SRY-box transcription factor 2 (SOX2) Protein Expression, Deisenroth Lab (AID 2284428)
In short: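 RUES2-GLR (human pluripotent), 48 h post-dosing, 2 exposures q24h, 1 nM–200 uM 10-pt. Fixed, nuclear dye, high-content imaging 5 fields/well. Endpoint: % SOX2+ cells (SOX2+/total count) vs 0.2% DMSO; n≥4.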

[14] = tested on: Brachyury (BRA) Protein Expression, Deisenroth Lab, TBXT (gene 6862); assay: CCTE_Deisenroth_DEVTOX-GLR_Pluri_BRA: CCTE's DevTox GLR-Pluri Assay Evaluation of Brachyury (BRA) Protein Expression, Deisenroth Lab (AID 2284429; active = hit-call score of the fitted dose curve at least 0.9, where 1 is the maximum)
In short: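 Mesoderm readout after 48 h differentiation of human RUES2-GLR cells, dosed twice (24-h intervals) at 1 nM - 200 uM. BRA+ frequency from fluorescence imaging of fixed, nuclear-stained cells, DMSO-corrected.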

[15] = CCTE_Deisenroth_DEVTOX-GLR_Pluri_CellCount: Viability Assessment in CCTE's DevTox GLR-Pluri Assay Evaluation of Total Cell Counts, Deisenroth Lab (AID 2284430)
In short: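 Cytotoxicity readout: fluorescent nuclei counts by high-content imaging, expressed as percent change relative to 0.2% DMSO. Human RUES2-GLR pluripotent line differentiated 48 h, dosed twice at 24-h intervals across 1 nM - 200 uM (10 points).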

Measured: AC50

O=C(O)C(F)(F)C(F)(F)C(F)(F)C(F)(F)C(F)(F)F
inactive: [1] | [2] | [3] | [4] | [5] | [6]
active: [7] 1.92 µM

Oc1ccc(C(c2ccc(O)cc2)(C(F)(F)F)C(F)(F)F)cc1
active: [7] 2.53 µM

O=S(=O)(O)C(F)(F)C(F)(F)C(F)(F)C(F)(F)C(F)(F)C(F)(F)F
inactive: [1] | [2] | [3] | [4] | [5]
active: [1] 87.5 µM | [2] 88.7 µM | [3] 83.7 µM | [6] 36.4 µM and 34.4 µM | [7] 0.0856 µM

Cc1cc(O)ccc1Cl
active: [7] 20.5 µM

O=S(=O)(O)C(F)(F)C(F)(F)C(F)(F)C(F)(F)F
inactive: [1] | [2] | [3] | [4] | [5] | [6]
active: [7] 2.08 µM

C=CC(N)=O
inactive: [8] | [9] | [10] | [11] | [12] | [13] | [14] | [15]

Oc1c(Cl)c(Cl)c(Cl)c(Cl)c1Cl
active: [3] 0.681 µM

O=NN(c1ccccc1)c1ccccc1
active: [7] 14.2 µM
